Experimental data published in PubChem BioAssay AID1508600 (Functional Genomics Laboratory (NCATS/FGL), 2020).
Among all 53,000 sequences or so, about 3,700 (7%) were called active. This is one part of a sample in which actives are shown more often than they occur. A number with no mark means an inactive call.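 The calls were made as follows: active = gene knockdowns whose robust z-score for IL-1 alpha signal is at least 2 or at most -2, so actives lie on both sides; inactive = the rest.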

experiment: Components of the Cytosolic LPS Sensing Pathway: Gene Identification via Genome-wide siRNA Screen; settings: RAW264.7 macrophages, IL-1a HTRF, actives lie on both sides, screened at 100 nM (by protocol), cells primed 5 h with Pam3CSK4 first;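 also: robust z of the log signal after scaling to non-targeting control siRNA wells of the plate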
In short: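 Using IL-1a HTRF as read-out, the screen measured release from RAW264.7 cells after 48h siRNA knockdown (100 nM), 5 h Pam3CSK4 priming and 24 h cytosolic LipidA. Values were expressed relative to negative-control wells as robust z-scores.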

Row | Sequence | z-score
1 | GGACUUGAUUGAAGUCAUATT against Tmem132d | 0.242
2 | GGUGCUGAAGAAGCACCAUTT against Stat5a | 0.271
3 | GGAAUUAAAUGAACCCAGATT against Arhgap8 | 2.48 (active)
4 | GCGGAAGUCGAAUCUGUCUTT against Aga | -1.45
5 | GGUGAAUGUAGUGUUAAAATT against Cyrib | -0.204
6 | GGGUGCCUAGCAGAUGAACTT against Sp110 | -0.912
7 | GGUGUUCGUCAUAUGGAAUTT against Tex46 | 3.71 (active)
8 | GGAACUUGAAAUCGUAAUUTT against Magohb | -0.121
9 | CCUCACCCUUUCCAAAAAATT against Polr2f | -1.03
10 | CCGUGUCUUAGGUGAUCACTT against H2-DMb1 | 0.391
11 | CUAGAUGCACAGAAUAGCATT against Prm1 | -1.83
12 | GCCUUGUCUUCCUUCAGUGTT against Sprr2a1 | -0.172
13 | CGAAGAUUACCUUUCAAGATT against St6galnac3 | 0.371
14 | CCUAAAAGACUUCAUCCGUTT against Kcnh8 | 2.32 (active)
15 | GGCAGAAAACAAGAUAAAGTT against Eif4h | -0.325
16 | GGAAAUGCUUCUGAGCUAGTT against Desi2 | 1.71
17 | GGCAUCUCUUUGCUUGAAUTT against Lalba | -0.86
18 | GGCCUCCUAACAAUUCAGCTT against Foxp1 | 0.0693
19 | GCUUUGAUGUCGAUGGGCUTT against Arg1 | -2.01 (active)
20 | GGCUCUCUUCGGGAAUACUTT against Tmem234 | 1.22
21 | GCAAACCUCAAUCUUGAAATT against Kif15 | 0.297
22 | GCAGCUGUCAUGUAUACAGTT against Olfr59 | -0.867
23 | GCAACGAAGUGAAUUUGUUTT against Epha5 | -0.139

Row | Sequence | z-score
24 | GGCUUUUUGUUAAGGCAGCTT against Ap1ar | 1.59
25 | GGCUCCACACGAUUGUUAGTT against Gne | -0.0134
26 | GGCUUUUUAGGAAACUAUATT against Olfr361 | 2.12 (active)
27 | GCCUGUGUAUUACUUUUUUTT against Sned1 | -0.786
28 | GCCAUAAAACAGAAUCUCATT against Tmco5b | -0.309
29 | GGCUUUGAUGUCAGCACUGTT against Ngrn | 0.247
30 | GGGAAGAGAGACGAAAAAATT against Nufip1 | 1.13
31 | GGAACAAAAACUGGUGCGCTT against Emilin2 | 2.07 (active)
32 | CGCUGCAUUAAAGACUAAATT against Kcnj10 | 0.414
33 | CGACCUACUCUACAGCAAATT against Brinp3 | 2.6 (active)
34 | GCCUGUGGUAGGAUACUAUTT against Denr | -0.964
35 | GGAACAUUGAAAGGAUUAATT against Smc3 | -1.9
36 | GCCCAAAAAGGAAUUAAUUTT against Pak3 | -0.176
37 | CCCUAGUGAUAAGGAAUGCTT against Cxcl9 | 0.228
38 | GGCAAACUCGGGUAUACACTT against Mybpc1 | 0.394
39 | GGUUUUUCUGUCAAGUGCUTT against Lgr5 | -0.303
40 | GCACGACACUCUGUGCAUCTT against Kyat3 | 0.6
41 | CGGCUCACUAGCAGUGUCUTT against Ppm1b | -0.209
42 | GGAGACACAUAGGUGUAAATT against H2-T23 | 0.458
43 | CCACGCUCUCAAGGUAUAGTT against Cyp2d22 | -2.81 (active)
44 | GGAUCGAACUGCCAUUGCUTT against A930104D05Rik | -0.201
45 | GAUUUCUAUACAGCCUAUCTT against Olfr799 | 0.312
46 | GGCGAAGGGCAAGAAUAAATT against Hes1 | 2.16 (active)

Row | Sequence | z-score
47 | GGAACCAGUGCUGCAUUUATT against Defb41 | -2.05 (active)
48 | GGAUGACUACAAAUGCAAATT against E230015B07Rik | -0.155
49 | GGUUUCUUCAUCUUGUAUUTT against Gjd4 | 0.184
50 | GGGAAACAUCUUCCUAUCCTT against Serpina12 | -0.958
51 | CGGUAUUUGUCUGUAUCCUTT against Npc2 | -1.71
52 | GGCUGUAAUUUUGAACAAUTT against Rnf17 | -1.42
53 | GCAGGAUUGCAUAUAUCGGTT against Cspg5 | -0.672
54 | GGACAUAGCAUCUUCACUUTT against Mpp3 | -1.31
55 | GGAAGAAAGUGAGCCUUGUTT against Senp6 | -2.14 (active)
56 | GGGAAACAAAAAGCAGAUATT against Ccdc47 | 0.325
57 | GCACCUCAAAAGAAUUCAUTT against Septin10 | 1.42
58 | CCCUAAAAGACAAAGUGCUTT against Cmtm3 | 0.877
59 | GGAAGAGGAUAGGCAGGAATT against Gfer | 2.03 (active)
60 | GGCACUUCCUCCCUCAACATT against 4833420G17Rik | -0.57
61 | GGCAUUAGCUACCUGGACATT against 1700013G24Rik | 3.44 (active)
62 | GGCUCAUUGGACAUAUAUGTT against Casp8ap2 | -1.77
63 | GCAAAAGUGUAUCAUGAUGTT against Olfr1052 | -2.17 (active)
64 | GGUAAUUAAAACCAUGGAGTT against Rex1bd | -0.0412
65 | CCACCCUGUGAAAAAGUCATT against Ccr3 | -1.08
66 | GGCAAAAUCGUGAAAAUUCTT against Vwf | -0.144
67 | GGAGAGGUCAGAUAGAAAUTT against Zbtb41 | -2.29 (active)
68 | GGAGACUCCAACUACUUCATT against Sycp1 | 1.23
